# Source: PubChem BioAssay
# CendR NRP1 mod: modulators of CendR peptide binding to human neuropilin-1; actives 0.85% (n = 360,000); O14786; AID 602438; inhibition, % at 25 µM; FAM-RPARPAR peptide binding to NRP-1, fluorescence polarization;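 active = inhibition or corrected inhibition above about 18%, plus a signal ratio from 0.5 to 1.5, limit read from the data, passing the limit was not always enough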
# MEKK3 PB1 HTS: modulators (inhibitors or enhancers) of MEK5 binding to human MEKK3 PB1 domain | Q99759 | bead-based flow cytometry, Alexa488-MEK5 binding to MEKK3; actives lie on both sides; 0 = blocked by unlabeled MEK5, 100 = vehicle | binding response (% of control), % at 10 µM | actives 1.4% (n = 290,000);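 active = binding response more than 3 SD above or below the average of its plate-row segment, actives on both sides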;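 note: Alexa488 bead fluorescence after subtracting the streptavidin-only scavenger bead signal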
# SKN-1 inh: C. elegans SKN-1 inhibition | actives 0.49% (n = 360,000) | C. elegans VP596 Pgst-4::GFP/RFP ratio, acrylamide-induced, 24 h | inhibition, % at 21.8 µM;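 active = interference check ratio from 0.5 to 1.5 plus GFP to RFP signal ratio inhibition reaching or exceeding a fixed threshold, cut at about 30% in these data, passing the limit was not always enough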
# MEKK2wt PB1 HTS: raises or lowers MEK5 binding to wildtype human MEKK2 PB1 domain. Q9Y2U5. bead flow cytometry, Alexa488-MEK5 binding to MEKK2 WT; actives lie on both sides. binding response (% of control), % at 10 µM. actives 1.1% (n = 290,000). AID 1531; in the data active = binding response below about 67% or above about 130%
# MEKK2mut PB1 HTS: signal of MEK5 binding to mutant human MEKK2 PB1 domain; AID 1530; actives 0.35% (n = 290,000); bead flow cytometry, Alexa488-MEK5 binding to MEKK2 mutant; percent response, % at 10 µM; in the data active = percent response above about 24%, passing the limit was not always enough
# Hits are given with their value; – = inactive; · = no result shown; [ ] = remark or other dose. Sampled rows, rich in hits. Any-hit rate of the full collection: about 3.2%.
SMILES,CendR NRP1 mod,MEKK3 PB1 HTS,SKN-1 inh,MEKK2wt PB1 HTS,MEKK2mut PB1 HTS
Cc1nnc(SCC(=O)Nc2cc(C(C)(C)C)nn2-c2ccccc2)s1,–,–,–,–,–
COc1cccc(NC(=O)c2ccc3nc(C)c(N(C)Cc4ccc(NC(C)=O)cc4)n3c2)c1,–,·,–,·,·
COCCNC(=O)C1(C)CCCN(Cc2noc(-c3ccccc3OC)n2)C1 (stereo not drawn),–,·,–,·,·
Cc1cccnc1NC(=O)CN1C(=O)c2ccccc2S1(=O)=O,–,·,–,·,·
O=C(Nc1cc2cccc([N+](=O)[O-])c2oc1=O)c1cccs1,–,–,–,-8.0,–
CSc1ccc(C2Nc3ccccc3-c3cc(C)nn32)cc1 (stereo not drawn),–,–,43.8,–,–
CC(C)(C)NC(=O)C12CC3CC(CC(Cl)(C3)C1)C2,22,–,–,–,–
O=C(c1cn[nH]c1)N1CCc2c([nH]c3ccccc23)C1c1c(F)cccc1Cl (stereo not drawn),40.5,–,–,–,–
COc1ccc(CC(=O)Nc2ccc(-c3nc4cc(C)ccc4o3)c(O)c2)cc1OC,–,·,35,·,·
CC1(C)CC(=O)C=C(c2ccc(COC(=O)C3CC3)cc2)C1=O,–,·,–,·,·
NC(=O)C1CCN(C(=O)C2CCC(=O)N(CC3CCCCC3)C2)CC1 (stereo not drawn),18,–,–,–,–
O=C1CSC(=S)N1Nc1ccccc1,–,·,36,·,·
O=C(CSc1nnc(Cc2ccccc2)n1Cc1ccccc1)NCc1ccco1,29.5,–,–,–,–
Cc1[nH]c2ccccc2c1C(=O)/C=C\c1ccccc1Cl,–,–,–,–,–
COc1ccc(C(=O)O/N=C(\N)c2ccccc2)c(OC)c1,18,–,–,–,–
CCCCn1cnc2c(SCc3ccccc3F)nc(N)nc21,–,·,–,·,·
CNC(=O)C[C@@H]1CC[C@@H]2[C@H](COC[C@H](O)CN2S(=O)(=O)c2ccccc2Cl)O1,32,·,–,·,·
CCC1CCCCN1CCCNC(=O)c1ccc2c(c1)c(C)c(C)n2CC (stereo not drawn),–,–,–,50,–
COC(=O)/C=C1\S/C(=N\N=C\CC(=O)OC)NC1=O,–,–,37,–,–
Cc1ccc(S(=O)(=O)NCC(=O)OC(C)C(=O)NC(=O)NC2CCCCC2)cc1C (stereo not drawn),–,·,–,·,·
CC1CCCC(C)N1C(=O)COC(=O)CNS(=O)(=O)c1ccc2ccccc2c1 (stereo not drawn),–,·,–,·,·
COc1ccccc1-n1cc2ccc([N+](=O)[O-])cc2n1,–,·,–,·,·
O=C1NCC(c2ccccc2)C1C(=O)N/N=C\c1ccc(-c2cccc(Cl)c2Cl)o1 (stereo not drawn),–,–,36,–,–
CCc1nc2oc3ccccc3c(=O)c2c(=O)n1-c1ccccc1,–,–,30.2,–,–
CCOc1ccc(CN2CCN(Cc3[nH]c4ccccc4c3C)CC2CCO)cc1 (stereo not drawn),38,–,–,–,–
SMILES,CendR NRP1 mod,MEKK3 PB1 HTS,SKN-1 inh,MEKK2wt PB1 HTS,MEKK2mut PB1 HTS
O=C1NC[C@@H](CCCCN2C[C@H](Cc3ccc(O)cc3)N(CCC3CCCCC3)C(=O)C2=O)N(CC2CCCCC2)C1=O,–,·,–,·,·
CCOc1ccc(S(=O)(=O)NC2=NCCCCC2)cc1,18,·,–,·,·
O=C(O)CC12CC3CC(C1)CC(n1ncc(NCc4ccco4)c(Cl)c1=O)(C3)C2,–,–,–,–,–
O[C@H]1CN(CC2CCCCC2)[C@@H](c2ccc(Cl)cc2)C[C@@H]1n1cc(-c2ccc(F)cc2)nn1,–,·,–,·,·
N/C(=N\OC(=O)c1ccc(Cl)cc1Cl)c1ccc(Cl)cc1,30,–,–,–,–
O=C(CSc1ccc(F)cc1)NNC(=O)c1ccccc1Br,–,–,–,–,–
OC(c1cc(F)cc(Cl)c1)c1ncc(-c2ccc(Cl)cc2)[nH]1 (stereo not drawn),–,·,–,·,·
CN(C)c1ccc2nc3ccc(=[N+](C)C)cc-3sc2c1,–,–,37.0,–,–
Cc1ccc(OCCC(=O)Nc2ccc(C)c(F)c2)cc1,–,–,–,–,–
N#Cc1cccc(C(=O)C(=O)N2CCN(c3ccccc3)CC2)c1,–,·,–,·,·
Cc1nnc(NC(=O)c2cc(S(=O)(=O)N(C)C)ccc2N2CCCC2)s1,22.8,·,–,·,·
CC1=C(C(=O)N2CCCCCC2)CC(CC(=O)NCC2CCCCC2)C(=O)N1CCCN1CCCC1=O (stereo not drawn),–,·,–,·,·
